A short description of experiment [1]: compounds binding Alexa647 anti-His antibody – biochemical, small-molecule microarray, 635 nm fluorescence, artefact control for SMM control protein annotation, primary screen (AID 1128).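 Note: score merges feature fluorescence with signal-to-noise for each printed compound spot.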 The settings on record: higher = more signal.
Experiment [2] has as its system Human papillomavirus type 1a E7 protein (residues 1-88). Kind of experiment: HPV1a E7 small-molecule binders, primary screen, biochemical, small-molecule microarray, residues 1-88, 635 nm (AID 1129). The settings on record: small-molecule microarray binding, fluorescence 635 nm; higher = more signal.
Experiment [3] has as its target Focal adhesion kinase 1 (Homo sapiens) (UniProt Q05397). Kind of experiment: PTK2 protein binding on printed compound slides – biochemical, small-molecule microarray, 635/667 nm fluorescence, BSA, DTT, primary screen (AID 1130).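 Note: composite of spot emission at 667 nm and signal to noise over triplicate slides.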 The settings on record: 635 nm fluorescence, higher = more signal.
In experiment [4] the test system is Fibrinogen (Alexa647-labelled). Kind of experiment: Alexa647-fibrinogen binding to printed small molecules – biochemical, small-molecule microarray, 635/667 nm fluorescence, artefact control for SMM control-protein annotation, profiling panel (AID 1131).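 Note: z-score merges 667 nm fluorescence with per-spot signal-to-noise over triplicate slides.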 The settings on record: fibrinogen-A647 binding fluorescence, higher = more signal.
For experiment [5], the target named is Follistatin (Homo sapiens) (UniProt P19883). Kind of experiment: FST protein binding to printed compounds – biochemical, small-molecule microarray, 635/667 nm fluorescence, primary screen (AID 1132). The note with it: 635 nm fluorescence, higher = more signal.
For experiment [6], the target named is Fibroblast growth factor 2 (Homo sapiens) (UniProt P09038). Kind of experiment: basic fibroblast growth factor binding to printed compounds – biochemical, small-molecule microarray, 635/667 nm fluorescence, primary screen (AID 1133). The note with it: FGF2, fluorescence 635/667, higher = more signal.
The nature of experiment [7]: JC-1 mitochondrial potential readout, lung cancer cells – cell-based, A549, JC-1 fluorescence, basal, 24 h, 100 nL, profiling panel (AID 1138).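 Note: A549 lung adenocarcinoma cells under basal conditions with no added stimulus; test concentration not given here.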 The settings on record: higher = more signal.
The test system of experiment [8] is Lefty1. Kind of experiment: Lefty1 protein binding to printed compounds – biochemical, small-molecule microarray, 635/667 nm fluorescence, primary screen (AID 1139). The settings on record: fluorescence 635/667, higher = more signal.
Experiment [9] deals with wheat germ agglutinin (Triticum aestivum), Alexa647-labelled. Kind of experiment: Alexa647-WGA lectin binding to printed small molecules – biochemical, small-molecule microarray, 635/667 nm fluorescence, artefact control for SMM control-protein annotation, profiling panel (AID 1140).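 Note: score merges 667 nm feature emission with signal to noise over triplicate slides.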 The settings on record: WGA-A647 binding, 635 nm fluorescence, higher = more signal.
In experiment [10] the target is Luciferin 4-monooxygenase (Photinus pyralis) (UniProt P08659). Kind of experiment: inhibition of purified Photinus pyralis luciferase – biochemical, luminescence, purified enzyme, 2006 set, primary screen (AID 1141).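 Note: cell-free assay with purified firefly luciferase at 100 ng per well in PBS; test concentration not given here.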 The settings on record: purified firefly luciferase, SteadyGlo luminescence, 30 min; higher = more signal, called active from +8 up or from −8 down.
Experiment [11] relates to Wnt5a (protein binding on small-molecule microarray). Kind of experiment: small molecules binding Wnt5a protein – biophysical, small-molecule microarray, 635/667 nm fluorescence, primary screen (AID 1142).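 Note: fluorescence read at 667 nm with signal to noise per printed feature.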 The note with it: 635 nm fluorescence, higher = more signal.
The nature of experiment [12]: ATP-based viability of Huh7 replicon cells – cell-based, CellTiter-Glo luminescence, basal, 48 h, cytotoxicity control for HCV replication inhibitor project, primary screen (AID 1143).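 Note: Huh7 hepatoma cells carrying a hepatitis C replication reporter with no stimulus; test concentration not given here.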 The note with it: higher = more signal, called active from +8 up or from −8 down. On the technique in general: In antiviral work, replicon cells carry a viral genome segment that copies itself.

A short description of experiment [13]: Pseudomonas biofilm growth suppression – PAO1 strain, BacTiter-Glo luminescence, LB-PBS, primary screen (AID 1144). The note with it: P. aeruginosa PAO1 biofilm, 12 h, higher = more signal.
Experiment [14] can be described thus: basal CRE-LacZ reporter activity in PC12 – cell-based, unstimulated, primary screen (AID 1145). The note with it: no forskolin, luminescence, 4.5 h, higher = more signal, called active from +8 up or from −8 down.
Experiment [15] in a line: forskolin-driven CRE-LacZ activity in PC12 – cell-based, CRE-LacZ reporter, forskolin-stimulated, primary screen (AID 1146).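 Note: PC12 cells with 6xCRE LacZ reporter stimulated by forskolin 10 µM; beta-galactosidase reporter signal reflecting CREB driven transcription.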 The settings on record: luminescence, 4.5 h, higher = more signal, called active from +8 up or from −8 down.
Experiment [16] has as its target Streptavidin (Streptomyces avidinii) (UniProt P22629). Kind of experiment: compounds binding control protein streptavidin – biophysical, small-molecule microarray, 635/667 nm fluorescence, artefact control for SMM compound annotation, primary screen (AID 1147).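 Note: signal reflects streptavidin binding to arrayed compounds as a control protein.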 The note with it: higher = more signal.
Experiment [17] can be described thus: probe aInhba binding on compound microarray – biochemical, small-molecule microarray, 635/667 nm fluorescence, primary screen (AID 1148).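 Note: score merges 667nm spot fluorescence with signal-to-noise for antibody binding to printed compounds.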 The note with it: higher = more signal.
Experiment [18] addresses Torsin-1A (Homo sapiens) (UniProt O14656). Kind of experiment: TOR1A wild-type binding on microarray – cell lysate, small-molecule microarray, lysate, 635/667 nm, primary screen (AID 1149). The note with it: COS7 hTOR1A-WT lysate, 635 nm fluorescence, higher = more signal.
Experiment [19] shares this target. Kind of experiment: torsin A mutant lysate binding on microarrays – cell lysate, small-molecule microarray, COS7 lysate, 635/667 nm fluorescence, primary screen (AID 1150).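 Note: score pools 667 nm emission and signal to noise measuring lysate protein binding.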 The note with it: COS7 hTOR1A mutant lysate, 635 nm fluorescence, higher = more signal.
Experiment [20] deals with Sonic hedgehog protein (Shh). Kind of experiment: Sonic hedgehog microarray binding compounds – biochemical, small-molecule microarray, 635/667 nm fluorescence, primary screen (AID 1151).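 Note: Shh protein binding to compounds spotted on small-molecule microarray slides; score combines spot fluorescence intensity with signal-to-noise across triplicate slides.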 The note with it: 635 nm fluorescence, higher = more signal.

The source made the active and inactive calls. Unless noted, the rule behind the calls is not given here.

Streptavidin (Streptomyces avidinii), sequence (P22629 whole entry, looked up): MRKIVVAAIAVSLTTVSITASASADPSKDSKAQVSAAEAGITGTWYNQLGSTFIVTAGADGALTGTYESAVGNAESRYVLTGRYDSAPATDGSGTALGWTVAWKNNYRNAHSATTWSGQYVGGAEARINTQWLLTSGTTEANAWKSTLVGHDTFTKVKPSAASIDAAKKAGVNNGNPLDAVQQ
Torsin-1A (Homo sapiens), sequence (O14656 whole entry, looked up): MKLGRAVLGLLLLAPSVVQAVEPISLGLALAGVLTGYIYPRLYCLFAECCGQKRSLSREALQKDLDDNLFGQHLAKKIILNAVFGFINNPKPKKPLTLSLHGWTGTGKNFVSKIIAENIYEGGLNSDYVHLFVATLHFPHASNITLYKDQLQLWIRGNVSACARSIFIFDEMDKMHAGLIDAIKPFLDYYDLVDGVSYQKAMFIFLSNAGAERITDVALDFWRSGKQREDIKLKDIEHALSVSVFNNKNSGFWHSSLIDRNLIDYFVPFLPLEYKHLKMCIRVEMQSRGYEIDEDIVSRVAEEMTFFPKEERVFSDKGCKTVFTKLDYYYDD
Luciferin 4-monooxygenase (Photinus pyralis), sequence (P08659 whole entry, looked up): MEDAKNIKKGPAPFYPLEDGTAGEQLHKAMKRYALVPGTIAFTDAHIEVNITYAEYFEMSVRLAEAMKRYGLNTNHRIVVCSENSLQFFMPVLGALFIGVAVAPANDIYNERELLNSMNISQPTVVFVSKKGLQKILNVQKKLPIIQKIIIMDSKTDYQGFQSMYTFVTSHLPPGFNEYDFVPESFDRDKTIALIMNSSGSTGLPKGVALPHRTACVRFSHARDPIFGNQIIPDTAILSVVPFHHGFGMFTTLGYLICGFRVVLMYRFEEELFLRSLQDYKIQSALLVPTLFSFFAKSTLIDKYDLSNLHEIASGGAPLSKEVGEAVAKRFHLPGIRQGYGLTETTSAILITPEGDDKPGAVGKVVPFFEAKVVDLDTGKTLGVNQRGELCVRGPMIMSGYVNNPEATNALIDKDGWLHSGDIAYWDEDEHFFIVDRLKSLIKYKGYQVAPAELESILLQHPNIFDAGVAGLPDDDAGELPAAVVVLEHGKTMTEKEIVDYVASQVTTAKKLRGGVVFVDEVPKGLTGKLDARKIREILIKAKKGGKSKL
Follistatin (Homo sapiens), sequence (P19883 whole entry, looked up): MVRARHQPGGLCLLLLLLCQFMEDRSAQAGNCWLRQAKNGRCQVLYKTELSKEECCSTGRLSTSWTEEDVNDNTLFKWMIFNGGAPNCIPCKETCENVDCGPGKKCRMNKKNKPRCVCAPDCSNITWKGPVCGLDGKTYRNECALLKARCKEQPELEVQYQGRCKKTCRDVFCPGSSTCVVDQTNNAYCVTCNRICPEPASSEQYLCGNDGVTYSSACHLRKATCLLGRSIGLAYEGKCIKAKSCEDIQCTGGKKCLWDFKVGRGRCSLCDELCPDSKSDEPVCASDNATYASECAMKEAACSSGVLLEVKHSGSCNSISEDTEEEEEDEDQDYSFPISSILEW
Focal adhesion kinase 1 (Homo sapiens), sequence (Q05397 whole entry, looked up): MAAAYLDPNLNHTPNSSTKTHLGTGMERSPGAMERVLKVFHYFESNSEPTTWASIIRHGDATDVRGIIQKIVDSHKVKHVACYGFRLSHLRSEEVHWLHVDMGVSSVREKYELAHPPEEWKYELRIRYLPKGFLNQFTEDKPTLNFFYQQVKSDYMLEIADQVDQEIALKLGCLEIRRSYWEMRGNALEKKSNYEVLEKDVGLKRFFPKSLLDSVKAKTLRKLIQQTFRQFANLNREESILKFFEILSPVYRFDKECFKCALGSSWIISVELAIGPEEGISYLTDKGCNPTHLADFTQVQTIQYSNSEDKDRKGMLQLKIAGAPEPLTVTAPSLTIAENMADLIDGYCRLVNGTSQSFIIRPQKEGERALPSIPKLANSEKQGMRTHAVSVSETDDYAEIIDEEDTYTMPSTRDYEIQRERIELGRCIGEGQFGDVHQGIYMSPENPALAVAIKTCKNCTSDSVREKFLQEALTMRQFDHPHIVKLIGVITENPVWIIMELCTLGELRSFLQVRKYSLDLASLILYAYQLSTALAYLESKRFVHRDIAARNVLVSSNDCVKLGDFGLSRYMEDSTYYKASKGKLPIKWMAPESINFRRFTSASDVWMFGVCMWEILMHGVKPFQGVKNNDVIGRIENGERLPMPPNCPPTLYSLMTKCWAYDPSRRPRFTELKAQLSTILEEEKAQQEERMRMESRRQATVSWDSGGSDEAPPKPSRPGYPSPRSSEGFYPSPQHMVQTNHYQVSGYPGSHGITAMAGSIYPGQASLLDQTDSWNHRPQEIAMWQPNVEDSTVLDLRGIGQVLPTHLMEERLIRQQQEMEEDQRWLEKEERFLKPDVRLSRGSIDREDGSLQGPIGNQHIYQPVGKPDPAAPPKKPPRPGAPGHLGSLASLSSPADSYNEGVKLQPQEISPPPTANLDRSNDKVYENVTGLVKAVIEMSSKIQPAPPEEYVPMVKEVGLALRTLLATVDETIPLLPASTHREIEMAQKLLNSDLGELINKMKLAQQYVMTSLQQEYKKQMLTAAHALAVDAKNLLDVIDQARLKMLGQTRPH
Fibroblast growth factor 2 (Homo sapiens), sequence (P09038 whole entry, looked up): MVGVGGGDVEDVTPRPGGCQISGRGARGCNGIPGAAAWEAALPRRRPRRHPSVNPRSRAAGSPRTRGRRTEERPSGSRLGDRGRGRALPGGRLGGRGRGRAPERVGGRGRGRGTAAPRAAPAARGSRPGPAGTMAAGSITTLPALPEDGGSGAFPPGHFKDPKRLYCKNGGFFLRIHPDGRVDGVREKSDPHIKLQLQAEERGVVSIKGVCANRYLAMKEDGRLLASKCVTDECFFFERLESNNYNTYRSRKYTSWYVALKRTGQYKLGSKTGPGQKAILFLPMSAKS

With `CC(C)OC(=O)C=C1C[C@@H](c2ccc(C#N)cc2)O[C@@H](c2ccc(C#N)cc2)O1`, the composite z-score in experiment [1] was found to be 1.48; in experiment [2], 1.22; in experiment [3], 0.704; in experiment [4], 0.978; in experiment [5], 1.31; in experiment [6] it was 0.267. Further, the composite z-score in experiment [8] is 0.48; in experiment [9], 0.972; in experiment [11], 0.923; in [16] it was 0.77; in experiment [17] it was 0.165; in [18], 1.99. Moreover, the composite z-score is 2.06 in experiment [19] and 0.292 in experiment [20]. Besides, the z-score in experiment [7] is -0.356; in [10], -0.178 (inactive); in [12], -2.6 (inactive); in experiment [13], 0.618 (inactive); in experiment [14], 2.74 (inactive); in experiment [15], 0.421 (inactive).

Take `CC(C)C[C@@H]1NC(=O)[C@H]2C[C@@H](C(=O)NCCCCCCN(C)C)[C@@H](c3cccc(OCCO)c3)N2C1=O`: the composite z-score was found to be 2.19 in experiment [1]; 1.01 in [2]; 0.204 in experiment [3]; 0.0478 in experiment [4]; 1.3 in experiment [5]; 1.6 in experiment [6]. The composite z-score is 1.65 in [8]; 0.591 in experiment [9]; 0.726 in experiment [11]; -0.305 in experiment [16]; -0.0317 in [17]; 1.22 in experiment [18]. Further, the composite z-score in experiment [19] is 1.32; in [20] it was 2.13. In addition, the z-score is -0.0993 in experiment [7]; -0.156 (inactive) in [10]; 0.069 (inactive) in experiment [12]; -0.402 (inactive) in experiment [13]; 0.0124 (inactive) in [14]; -0.995 (inactive) in [15].

As to `CCOC(=O)C[C@H]1[C@H](OC(=O)c2ccc(C(=O)c3ccccc3)cc2)[C@@H](NC(=O)c2ccc(-c3ccccc3)cc2)c2cc(OCCCO)ccc2N1C(=O)c1ccc2ccccc2n1`, the composite z-score in experiment [1] is 0.128; in experiment [2] it was 1.01; in [3], 0.0723; in experiment [4], 0.873; in experiment [5], 0.864; in experiment [6], 0.688. Besides, the composite z-score in experiment [8] was 1.07; in [9], 0.185; in experiment [11], 0.599; in experiment [16], 1.44; in experiment [17], -0.102; in experiment [18], 0.274. The composite z-score in [19] amounted to 0.408; in experiment [20], 1.11. In addition, the z-score in experiment [7] was 0.421; in [10] it was 0.881 (inactive); in experiment [12], -0.0434 (inactive); in experiment [13], -1.22 (inactive); in [14], -0.738 (inactive); in experiment [15] it was -0.286 (inactive).

On to `COCC1=C2[C@@H](CCc3ccccc3)OB(O)C[C@@H]2n2c(=O)n(-c3ccccc3)c(=O)n2C1`, for which the composite z-score in [1] was 0.241; in experiment [2], -0.028; in experiment [3], -0.0493; in [4] it was -0.434; in experiment [5], 0.133; in experiment [6], 0.506. The composite z-score in [8] is 0.336; in experiment [9], -0.228; in experiment [11], 0.102; in experiment [16], -0.324; in experiment [17], -0.082; in experiment [18], -0.0531. Also, the composite z-score in [19] was -0.066; in experiment [20] it was 0.966. Further, the z-score in experiment [7] was 0.581; in experiment [10], -1.19 (inactive); in experiment [12], -0.405 (inactive); in experiment [13], 0.523 (inactive); in experiment [14], 2.22 (inactive); in [15], -0.714 (inactive).

For `CC(CCN1CCCCc2nc(C)c(C)cc21)=NOC(C)CN1CCCc2nc(C)c(C)cc21` (stereo not given), the composite z-score in experiment [1] was -0.756; in experiment [2], 1.12; in experiment [3] it was 0.671; in experiment [4], 0.651; in experiment [5], 1.36; in [6], 0.97. Besides, the composite z-score worked out at 1.45 in experiment [8]; 0.766 in experiment [9]; 0.871 in experiment [11]; 1.42 in experiment [16]; 0.637 in experiment [17]; 1.19 in [18]. In addition, the composite z-score in [19] was 0.863; in experiment [20] it was 1.73. In addition, the z-score in [7] was -0.12; in experiment [10], -0.0885 (inactive); in experiment [12] it was -0.191 (inactive); in experiment [13], -0.812 (inactive); in experiment [14], -0.24 (inactive); in experiment [15] it was 0.0936 (inactive).

The values above are taken from PubChem BioAssay.
